Results filed as inconclusive are left out. A call without a number means that no potency is given here. Calls of active or inactive are those of the source. The call rests on the fitted dose curve; in most records, active means well fitted curve in the direction sought with a large enough effect; inconclusive means small, poorly fitted or top-dose-only effect, or another doubt; inactive means no such curve, though single readings can be large; an effect the other way counts as inactive or inconclusive.
Key:
[1] = S16 Schwann cell viability assay (CellTiter-Glo assay) (AID 624031); further: nearly all actives have a fitted effect of over 70% in size; further: potency means the concentration at half of the fitted maximal effect
In short: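 This viability control uses native rat S16 Schwann cells grown in DMEM plus 10% FBS. After a 24 h compound treatment at 37 °C, CellTiter-Glo luminescence reports ATP content, scaled against DMSO-treated and cell-free wells.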

[2] = S16 Schwann cell PMP22 intronic element firefly luciferase assay (AID 624032); further: nearly all actives have a fitted effect of over 30% in size; further: potency means the concentration at half of the fitted maximal effect
In short: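 Luciferase reporter of PMP22 intronic-element expression in stably transfected S16 rat Schwann cells, read by ONE-Glo luminescence after 24 h compound exposure at 37 C. Activity scaled between DMSO (0%) and positive-control PTC124; concentration-effect curves quality-classified.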

3D7 = assay: qHTS profiling for inhibitors of Plasmodium falciparum proliferation (AID 504749); further: nearly all actives have a fitted effect of over 60% in size; further: potency means the concentration at half of the fitted maximal effect; conditions: P. falciparum in erythrocytes, SYBR Green DNA, 72 h; series mostly up to 28.7 µM
In short: (§1)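 Infected RBCs, 0.3% parasitemia/2.5% Hct final; cpd 72 h, 37 C, 5% CO2; lysis buffer with saponin/triton/SYBR Green I, o/n RT dark; FI 485/535; norm. to artemisinin (0.29 uM) and DMSO.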

7G8 = assay: as above; conditions: P. falciparum in erythrocytes, SYBR Green DNA, 72 h; series mostly up to 28.7 µM
In short: as §1

AA1029 = assay: as above; conditions: P. falciparum in erythrocytes, SYBR Green DNA, 72 h; series mostly up to 28.7 µM
In short: as §1

CP211 = assay: as above; conditions: P. falciparum in erythrocytes, SYBR Green DNA, 72 h; series mostly up to 28.7 µM
In short: as §1

CP217 = assay: as above; conditions: P. falciparum in erythrocytes, SYBR Green DNA, 72 h; series mostly up to 28.7 µM
In short: as §1

CP269 = assay: as above; conditions: P. falciparum in erythrocytes, SYBR Green DNA, 72 h; series mostly up to 28.7 µM
In short: as §1

DIV14 = assay: as above; conditions: P. falciparum in erythrocytes, SYBR Green DNA, 72 h; series mostly up to 28.7 µM
In short: as §1

DIV17 = assay: as above; conditions: P. falciparum in erythrocytes, SYBR Green DNA, 72 h; series mostly up to 28.7 µM
In short: as §1

Dd2 = assay: as above; conditions: P. falciparum in erythrocytes, SYBR Green DNA, 72 h; series mostly up to 28.7 µM
In short: as §1

ECU = assay: as above; conditions: P. falciparum in erythrocytes, SYBR Green DNA, 72 h; series mostly up to 28.7 µM
In short: as §1

FAB9 = assay: as above; conditions: P. falciparum in erythrocytes, SYBR Green DNA, 72 h; series mostly up to 28.7 µM
In short: as §1

ICS = assay: as above; conditions: P. falciparum in erythrocytes, SYBR Green DNA, 72 h; series mostly up to 28.7 µM
In short: as §1

N140 = assay: as above; conditions: P. falciparum in erythrocytes, SYBR Green DNA, 72 h; series mostly up to 28.7 µM
In short: as §1

P93_24 = assay: as above; conditions: P. falciparum in erythrocytes, SYBR Green DNA, 72 h; series mostly up to 28.7 µM
In short: as §1

PAD = assay: as above; conditions: P. falciparum in erythrocytes, SYBR Green DNA, 72 h; series mostly up to 28.7 µM
In short: as §1

TAB165 = assay: as above; conditions: P. falciparum in erythrocytes, SYBR Green DNA, 72 h; series mostly up to 28.7 µM
In short: as §1

[3] = Confirmation and Secondary Assay for Modulators of Hemoglobin Beta Chain Splicing at IVS2 654 locus (AID 910);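 further: HeLa cells stably carrying EGFP split by mutant beta-globin IVS2-654 intron; per-well total GFP intensity by laser scanning cytometry after 2-day treatment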
In short: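 Readout: per-well total peak green fluorescence (488 nm ex, 500–520 nm em) from objects 5–250 µm, reflecting correct splicing of an EGFP-654 reporter. Compounds were applied for 2 days at 37 °C to overnight-plated HeLa EGFP-654 cells; controls were DMSO and 500 nM IVS2-654 PNA.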

[4] = Confirmation and Secondary Assay for Modulators of Hemoglobin Beta Chain Splicing at IVS2 705 locus (AID 930);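 further: HeLa cells stably expressing the EGFP-705 splicing reporter; GFP fluorescence per well restored by corrected splicing of the IVS2-705 intron in EGFP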
In short: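 Secondary splice-site specificity test uses HeLa expressing CMV-driven EGFP interrupted by IVS2-705; cells were treated 2 days at 37C with 500 nM antisense PNA as positive control.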

Row | Compound | Potency [1] | Potency [2] | Potency (3D7) | Potency (7G8) | Potency (AA1029) | Potency (CP211) | Potency (CP217) | Potency (CP269) | Potency (DIV14) | Potency (DIV17) | Potency (Dd2) | Potency (ECU) | Potency (FAB9) | Potency (ICS) | Potency (N140) | Potency (P93_24) | Potency (PAD) | Potency (TAB165) | Potency [3] | outcome [4]
1 | Oc1cc[c]([Hg][Cl])cc1 | 1.14 µM (active) | 0.907 µM (active) | 8.91 µM (active) | 3.16 µM (active) | 11.2 µM (active) | 10.7 µM (active) | 8.91 µM (active) | 8.49 µM (active) | 7.57 µM (active) | 6.75 µM (active) | 11.2 µM (active) | 10 µM (active) | 10 µM (active) | 7.94 µM (active) | 6.31 µM (active) | 11.2 µM (active) | 11.2 µM (active) | 10 µM (active) | – | –
2 | CCN(CC)/[N+]([O-])=N/O | – | – | – | – | – | – | – | – | – | – | – | – | – | – | – | – | – | – | inactive | inactive
3 | C[N+](C)(C)CC(=O)[O-] | inactive | inactive | inactive | inactive | inactive | inactive | inactive | inactive | inactive | inactive | inactive | inactive | inactive | inactive | inactive | inactive | inactive | inactive | inactive | inactive

Source: PubChem BioAssay (NCATS)
